# Source: PubChem BioAssay (Tox21)
# Inconclusive results are not listed. Entries that show only a call come without a potency. Active and inactive are the calls of the source. Unless noted, calls come from the whole dose curve.
# Key:
# [1] = Nuclear factor erythroid 2-related factor 2/antioxidant responsive element (Nrf2/ARE) small molecule agonists: qHTS cell viability counter screen in human keratinocytes (AID 1919968; active = well fitted curve in the direction sought with a large enough effect in the repeat runs; an effect the other way counts as inactive or inconclusive; note: nearly all actives have a fitted effect of over 55% in size); details: KeratinoSens HaCaT ARE cells viability, CellTiter-Fluor, 24 h; series mostly up to 92.4 µM
# Summary of the method: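 Viability counter-screen: KeratinoSens reporter cells, DMSO-delivered compounds, 23 h at 37 C, CellTiter-Fluor fluorescence.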
# [2] = Nuclear factor erythroid 2-related factor 2/antioxidant responsive element (Nrf2/ARE) small molecule agonists: luciferase reporter gene qHTS assay in human keratinocytes (AID 1919969); details: KeratinoSens HaCaT ARE-luciferase, luminescence, 24 h; series mostly up to 92.4 µM; note: nearly all actives have a fitted effect of over 35% in size
# [3] = biological target: Gonadotropin-releasing hormone receptor (Homo sapiens) (UniProt P30968); assay: Human gonadotropin-releasing hormone receptor (GnRHR) small molecule agonists, calcium flux assay in GnRHR-HEK293 cells (AID 1920063); details: calcium flux fluorescence, agonist mode; series mostly up to 57.6 µM; note: nearly all actives have a fitted effect of over 35% in size
# Gonadotropin-releasing hormone receptor (Homo sapiens), sequence (P30968 whole entry, looked up): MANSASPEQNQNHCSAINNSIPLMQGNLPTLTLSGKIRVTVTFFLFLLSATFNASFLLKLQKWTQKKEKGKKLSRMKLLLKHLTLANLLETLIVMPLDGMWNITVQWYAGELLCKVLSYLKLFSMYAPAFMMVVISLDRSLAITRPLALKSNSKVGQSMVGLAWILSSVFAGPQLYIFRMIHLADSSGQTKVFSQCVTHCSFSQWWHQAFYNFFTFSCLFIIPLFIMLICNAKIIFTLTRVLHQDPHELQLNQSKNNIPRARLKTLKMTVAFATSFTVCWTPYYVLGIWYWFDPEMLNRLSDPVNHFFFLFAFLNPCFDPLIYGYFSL
# Summary of the method: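 Tox21-format agonist screen using human GnRHR-expressing HEK293 cells and a fluorescent calcium dye; kinetic 3-min fluorescence reading after compound addition, 15-point concentration series run in triplicate.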
# [4] = biological target: KiSS-1 receptor (Homo sapiens) (UniProt Q969F8); assay: Human kisspeptin (KISS1R) small molecule agonists, calcium flux assay in KISS1R-HEK293 cells (AID 1920064; active = well fitted curve in the direction sought with a large enough effect in the repeat runs; an effect the other way counts as inactive or inconclusive); details: KISS1R-HEK293, calcium flux fluorescence, agonist; series mostly up to 76.8 µM
# KiSS-1 receptor (Homo sapiens), sequence (Q969F8 whole entry, looked up): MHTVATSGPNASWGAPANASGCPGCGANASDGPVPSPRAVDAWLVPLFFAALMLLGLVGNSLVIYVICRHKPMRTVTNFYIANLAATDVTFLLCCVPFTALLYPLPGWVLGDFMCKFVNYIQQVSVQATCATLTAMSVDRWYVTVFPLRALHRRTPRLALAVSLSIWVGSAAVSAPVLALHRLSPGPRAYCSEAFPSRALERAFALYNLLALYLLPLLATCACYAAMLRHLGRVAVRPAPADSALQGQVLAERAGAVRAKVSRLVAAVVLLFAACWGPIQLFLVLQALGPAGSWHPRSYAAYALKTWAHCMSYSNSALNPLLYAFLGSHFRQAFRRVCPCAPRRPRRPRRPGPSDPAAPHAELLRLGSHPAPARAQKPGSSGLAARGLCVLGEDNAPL
# Summary of the method: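 Intracellular calcium mobilization in KISS1R-HEK293 cells was recorded by fluorescence (Ex/Em 480/540) for 3 min following compound addition to cells pre-loaded 1 h with calcium dye.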
# [5] = G protein-coupled receptor (GPCR) small molecule agonists, calcium flux assay: HEK293 wild type cell line counter screen (AID 1920065); details: HEK293 WT calcium flux, fluorescence, agonist mode; series mostly up to 57.6 µM
# Summary of the method: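 In this agonist-mode screen, ATP is the positive control and DMSO the vehicle. Cells grow 18 h before a 1 h dye incubation at 37 C; signal is taken at Ex/Em 480/540 over 3 min.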
# [6] = p53 small molecule agonists, cell-based qHTS assay with human liver microsomes (AID 1963577); details: HCT-116 p53RE-bla with human liver microsomes, ratio, 16 h; series mostly up to 66 µM;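 note: p53 response element beta-lactamase reporter cells with liver microsomes plus NADPH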
# Summary of the method: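 In this qHTS, p53 response-element beta-lactamase cells receive test compound together with a microsome/NADPH activating system (0.5 mg/mL final each) and are incubated 16 h at 37 C before LiveBLAzer fluorescence detection.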
# [7] = p53 small molecule agonists, cell-based qHTS assay with rat liver microsomes (AID 1963578); details: HCT-116 p53RE-bla, beta-lactamase ratio, 16 h; series mostly up to 66 µM
# Summary of the method: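 Agonist mode in p53RE-bla reporter cells, with compounds co-incubated 16 h at 37 C alongside 0.5 mg/mL rat liver microsomes and 0.5 mg/mL NADPH (final), followed by a 2 h LiveBLAzer detection step.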
# [8] = p53 small molecule agonists, cell-based qHTS assay with human liver microsomes: qHTS cell viability counter screen (AID 1963579); details: p53RE-bla HCT-116 viability, ATP luminescence, 16 h, HLM; series mostly up to 66 µM; note: nearly all actives have a fitted effect of over 45% in size
# Summary of the method: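 Metabolically activated exposure: compounds, human liver microsomes and NADPH (0.5 mg/mL final apiece) were added to p53RE-bla cells seeded 5 h earlier, left 16 h at 37 C, and then assessed for viability by CellTiter-Glo luminescence.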
# [9] = p53 small molecule agonists, cell-based qHTS assay with rat liver microsomes: qHTS cell viability counter screen (AID 1963580); details: p53RE-bla HCT-116 + rat microsomes, ATP viability, 16 h; series mostly up to 66 µM; note: nearly all actives have a fitted effect of over 45% in size
# Summary of the method: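 HCT-116 p53RE-bla, 4,000 cells/well, 5 h pre-incubation; cpd + rat liver microsomes 0.5 mg/mL + NADPH 0.5 mg/mL (final); 16 h, 37 C; CellTiter-Glo, 30 min RT; luminescence.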
# [10] = p53 small molecule agonists, cell-based qHTS assay: qHTS cell viability counter screen (AID 1963581); details: p53RE-bla HCT-116 viability, ATP luminescence, 16 h; series mostly up to 66 µM; note: nearly all actives have a fitted effect of over 45% in size
# Summary of the method: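 Compounds are pinned onto HCT-116 p53RE-bla cells and left 16 h at 37 C. Following the reporter FRET read, ATP is quantified by CellTiter-Glo luminescence after 30 min at room temperature.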
# [11] = p53 small molecule agonists, cell-based qHTS assay (AID 1963582; active = well fitted activation curve with a large enough effect in the signal ratio in the repeat runs, not every such curve was filed as active; the % refers to the signal ratio); details: HCT-116 p53RE-bla reporter, beta-lactamase FRET ratio, 16 h; series mostly up to 66 µM
# Summary of the method: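 Agonist activity was scored from beta-lactamase FRET fluorescence in p53RE-bla cells treated 16 h at 37 C with compounds in DMSO, substrate incubation being 2 h at room temperature.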
# [12] = biological target: 5-hydroxytryptamine receptor 2A (Homo sapiens) (UniProt P28223); assay: 5-hydroxytryptamine receptor 2A (HTR2A) small molecule agonists, cell-based qHTS assay (AID 1963587); details: HTR2A-CHO cells, calcium flux fluorescence, agonist mode; series mostly up to 76.8 µM; note: nearly all actives have a fitted effect of over 30% in size
# 5-hydroxytryptamine receptor 2A (Homo sapiens), sequence (P28223 whole entry, looked up): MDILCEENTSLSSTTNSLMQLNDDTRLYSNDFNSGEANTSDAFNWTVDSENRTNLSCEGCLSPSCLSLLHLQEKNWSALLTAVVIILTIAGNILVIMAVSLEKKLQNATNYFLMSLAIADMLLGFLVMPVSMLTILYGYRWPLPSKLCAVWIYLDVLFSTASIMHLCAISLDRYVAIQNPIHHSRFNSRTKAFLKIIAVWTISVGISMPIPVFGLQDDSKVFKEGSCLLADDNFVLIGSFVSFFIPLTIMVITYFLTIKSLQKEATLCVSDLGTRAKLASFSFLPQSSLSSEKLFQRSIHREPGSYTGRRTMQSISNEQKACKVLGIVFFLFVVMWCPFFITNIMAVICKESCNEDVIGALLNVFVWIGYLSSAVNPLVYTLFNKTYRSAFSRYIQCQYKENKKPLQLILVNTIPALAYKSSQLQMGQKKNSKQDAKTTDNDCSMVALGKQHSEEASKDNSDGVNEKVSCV
# Summary of the method: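 Kinetic calcium-flux fluorescence (2 min, 1 sec intervals) after compound addition in agonist mode. HTR2A-CHO cells were cultured 18 h, then dye-loaded 1 h at 37 C.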
# [13] = biological target: Muscarinic acetylcholine receptor M1 (Homo sapiens) (UniProt P11229); assay: Cholinergic receptor muscarinic 1 (CHRM1) small molecule agonists, cell-based qHTS assay (AID 1963589); details: CHRM1-CHO cells, agonist mode, calcium flux fluorescence; series mostly up to 76.8 µM; note: nearly all actives have a fitted effect of over 35% in size
# Muscarinic acetylcholine receptor M1 (Homo sapiens), sequence (P11229 whole entry, looked up): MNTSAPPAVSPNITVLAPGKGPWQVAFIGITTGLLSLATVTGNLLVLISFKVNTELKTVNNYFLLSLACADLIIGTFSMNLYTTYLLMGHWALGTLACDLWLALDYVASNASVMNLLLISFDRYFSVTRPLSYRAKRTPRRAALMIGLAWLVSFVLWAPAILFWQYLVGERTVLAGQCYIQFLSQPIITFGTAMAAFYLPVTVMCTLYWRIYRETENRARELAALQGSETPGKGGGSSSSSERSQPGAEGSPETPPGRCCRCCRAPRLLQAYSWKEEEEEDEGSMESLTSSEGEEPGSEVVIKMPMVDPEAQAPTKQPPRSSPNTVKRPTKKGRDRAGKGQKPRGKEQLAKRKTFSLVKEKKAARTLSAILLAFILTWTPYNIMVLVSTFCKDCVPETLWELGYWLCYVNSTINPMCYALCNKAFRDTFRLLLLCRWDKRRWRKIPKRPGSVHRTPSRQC
# Summary of the method: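 Stable CHRM1-CHO cells (human receptor) were incubated 18 h, dye-loaded for 1 h at 37 C and exposed to test compounds for agonist activity, with calcium-dependent fluorescence followed kinetically.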
# [14] = biological target: Beta-2 adrenergic receptor (Homo sapiens) (UniProt P07550); assay: Adrenergic beta2 receptor (ADRB2) small molecule antagonists, cell-based qHTS assay (AID 1963592); details: CHO-ADRB2 cells, isoproterenol-stimulated cAMP HTRF ratio, 0.5 h; series mostly up to 92.4 µM; note: nearly all actives have a fitted effect of over 50% in size
# Beta-2 adrenergic receptor (Homo sapiens), sequence (P07550 whole entry, looked up): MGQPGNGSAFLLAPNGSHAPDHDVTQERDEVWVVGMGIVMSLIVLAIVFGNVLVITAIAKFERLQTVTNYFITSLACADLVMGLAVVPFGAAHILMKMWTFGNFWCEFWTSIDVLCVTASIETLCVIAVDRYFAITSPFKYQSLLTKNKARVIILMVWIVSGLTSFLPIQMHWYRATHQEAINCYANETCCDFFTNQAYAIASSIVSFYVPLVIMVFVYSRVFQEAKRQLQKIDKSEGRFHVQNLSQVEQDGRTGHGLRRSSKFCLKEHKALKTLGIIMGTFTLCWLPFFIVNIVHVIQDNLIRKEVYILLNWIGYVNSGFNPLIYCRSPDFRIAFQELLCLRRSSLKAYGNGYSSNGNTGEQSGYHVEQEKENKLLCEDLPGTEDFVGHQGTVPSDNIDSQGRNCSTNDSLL
# Summary of the method: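 Cells (CHO, stable ADRB2 overexpression) incubated 18-20hr at 37C; compounds added from DMSO; agonist mix (1nM isoproterenol, 100uM IBMX, 25uM Ro-20-1724) added; 0.5hr RT; d2-cAMP and anti-cAMP-cryptate added; 1hr RT; 665/615 nm read.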
# [15] = biological target: D(2) dopamine receptor (Homo sapiens) (UniProt P14416); assay: Dopamine D2 receptor (DRD2) small molecule agonists, cell-based qHTS assay (AID 1963594); details: HEK293-DRD2 cAMP HTRF, agonist mode, 30 min; series mostly up to 92.4 µM; note: nearly all actives have a fitted effect of over 35% in size
# D(2) dopamine receptor (Homo sapiens), sequence (P14416 whole entry, looked up): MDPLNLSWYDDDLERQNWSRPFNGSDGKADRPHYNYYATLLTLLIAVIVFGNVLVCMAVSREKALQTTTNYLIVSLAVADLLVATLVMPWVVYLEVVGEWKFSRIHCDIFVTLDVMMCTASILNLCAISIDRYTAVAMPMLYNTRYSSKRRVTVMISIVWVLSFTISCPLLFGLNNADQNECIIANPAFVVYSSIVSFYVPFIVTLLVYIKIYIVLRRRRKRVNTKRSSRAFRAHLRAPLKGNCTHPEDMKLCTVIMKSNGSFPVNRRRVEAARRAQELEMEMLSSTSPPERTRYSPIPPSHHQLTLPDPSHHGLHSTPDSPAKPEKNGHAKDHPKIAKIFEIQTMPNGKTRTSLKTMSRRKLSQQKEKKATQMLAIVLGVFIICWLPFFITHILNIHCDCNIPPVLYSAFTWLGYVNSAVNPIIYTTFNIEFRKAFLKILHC
# Summary of the method: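 cAMP accumulation in DRD2-HEK293 cells measured by HTRF after 1 h detection; compounds added 10 min before NKH477 (200nM […]) forskolin-analogue stimulation, 30 min at room temperature, with Ro20-1724 present at 0.1 mM final.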
# [16] = biological target: D(2) dopamine receptor (Homo sapiens) (UniProt P14416); assay: Dopamine D2 receptor (DRD2) small molecule antagonists, cell-based qHTS assay (AID 1963595; active = well fitted inhibition curve with a large enough effect in the signal ratio in the repeat runs, with a control signal flat; the % refers to the signal ratio); details: HEK293-DRD2 cAMP HTRF antagonist mode; series mostly up to 92.4 µM
# Summary of the method: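 Antagonism was scored as restored cAMP in HEK293-DRD2 cells. These cells were stimulated with 200 nM NKH477 and 12 nM quinpirole for 30 min at room temperature, in the presence of 0.1 mM Ro20-1724.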
# [17] = biological target: Muscarinic acetylcholine receptor M1 (Homo sapiens) (UniProt P11229); assay: Cholinergic receptor muscarinic 1 (CHRM1) small molecule antagonists, cell-based qHTS assay (AID 1963588); details: CHRM1-CHO antagonist mode, calcium flux fluorescence; series mostly up to 61.5 µM; note: nearly all actives have a fitted effect of over 40% in size; note: potency is the fitted concentration of half-maximal effect
# Summary of the method: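 CHRM1-CHO calcium-flux assay, antagonist mode. Cells were seeded 18 h, dye-loaded 1 h at 37 C and given compound for 5 min at RT, then acetylcholine was added at 50nM. FDSS fluorescence was read 3 min; 15 concentrations, three runs.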
# [18] = cAMP Responsive Elements (CRE) small molecule agonists, cell-based qHTS assay (AID 1963590); details: CRE-bla HEK293T, beta-lactamase FRET ratio, 3 h; series mostly up to 92.4 µM
# Summary of the method: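 FRET-based beta-lactamase readout (LiveBLAzer B/G, 2 h RT) quantified CRE activation in HEK 293T CRE-bla cells after 3 h treatment with DMSO-dissolved compounds.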
# [19] = cAMP Responsive Elements (CRE) small molecule antagonists, cell-based qHTS assay (AID 1963591; active = well fitted inhibition curve with a large enough effect in the signal ratio in the repeat runs, not every such curve was filed as active; the % refers to the signal ratio); details: CRE-bla HEK293T, beta-lactamase FRET ratio; series mostly up to 92.4 µM
# Summary of the method: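 qHTS in CRE-bla HEK 293T cells: compound in DMSO, then 0.25 uM NKH477 (final), 3 h at 37 °C/5% CO2; beta-lactamase FRET read-out after 2 h substrate incubation.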
# [20] = biological target: 5-hydroxytryptamine receptor 2A (Homo sapiens) (UniProt P28223); assay: 5-hydroxytryptamine receptor 2A (HTR2A) small molecule antagonists, cell-based qHTS assay (AID 1963586); details: HTR2A-CHO cells, DOI-induced calcium flux, fluorescence; series mostly up to 61.5 µM; note: nearly all actives have a fitted effect of over 45% in size
# Summary of the method: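 Antagonist-mode intracellular calcium assay: DOI (4 nM) added after 5 min compound pre-incubation at room temperature to dye-loaded HTR2A-CHO cells. Fluorescence followed for 3 min, sampled every second.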
SMILES,Potency [1],Potency [2],Potency [3],Potency [4],Potency [5],Potency [6],Potency [7],Potency [8],Potency [9],Potency [10],Potency [11],Potency [12],Potency [13],Potency [14],Potency [15],Potency [16],Potency [17],Potency [18],Potency [19],Potency [20]
C[C@]12CCC(=O)C(O)=C1CC[C@@H]1[C@@H]2CC[C@]2(C)C(=O)CC[C@@H]12,inactive,inactive,inactive,inactive,inactive,inactive,inactive,inactive,inactive,inactive,inactive,inactive,inactive,inactive,inactive,inactive,–,–,–,–
CCCCCCC1CCOC1=O (stereo not given),inactive,inactive,inactive,inactive,inactive,inactive,inactive,inactive,inactive,inactive,inactive,inactive,inactive,inactive,inactive,inactive,inactive,inactive,inactive,–
O=[N+]([O-])c1ccc(Cl)cc1,inactive,inactive,inactive,inactive,inactive,inactive,inactive,inactive,inactive,inactive,inactive,–,–,inactive,inactive,inactive,–,inactive,inactive,inactive
Fc1cc(Br)ccc1CBr,inactive,inactive,inactive,inactive,inactive,inactive,inactive,inactive,inactive,inactive,inactive,inactive,inactive,inactive,inactive,inactive,inactive,inactive,inactive,–
C[C@]12CCC(=O)C=C1CC[C@@H]1[C@@H]2CC[C@]2(C)C(=O)CC[C@@H]12,inactive,inactive,inactive,inactive,inactive,inactive,inactive,inactive,inactive,inactive,inactive,inactive,inactive,inactive,inactive,inactive,inactive,–,–,–
CCC/C=N/O,inactive,inactive,inactive,inactive,inactive,inactive,inactive,inactive,inactive,inactive,inactive,inactive,–,inactive,inactive,inactive,inactive,inactive,inactive,–
O=C(O)C(Cl)(Cl)Cl,inactive,inactive,inactive,inactive,inactive,inactive,inactive,inactive,inactive,inactive,inactive,–,–,inactive,inactive,inactive,–,inactive,inactive,–
O=C(NC(=O)c1c(F)cccc1F)Nc1cc(Cl)c(OC(F)(F)C(F)C(F)(F)F)cc1Cl (stereo not given),inactive,inactive,inactive,inactive,inactive,inactive,inactive,inactive,inactive,inactive,inactive,inactive,inactive,inactive,inactive,–,9.42 µM (active),inactive,inactive,–
